# Compound activity: PubChem, The Scripps Research Institute Molecular Screening Center
# Compounds with a hit are over-represented: about 4.8% of the library has one in this group of screens.
# SMARCA2 act – SMARCA2 function activation, primary screen | MG213 cells, MMTV-luciferase reporter, dexamethasone, overnight | activation, % at 9.1 µM | actives 1% (n = 370,000); in the data active = activation above about 7.8%;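 note: 0% = vehicle wells and 100% = reference activator wells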
# DAX1 inh-1 – NR0B1 (DAX1) inhibition. P51843. HEK293 Gal4-DAX1 luciferase reporter, luminescence. inhibition, % at 6.75 µM. actives 0.99% (n = 340,000). AID 504766;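 active = inhibition above the mean over all tested compounds plus 3 SD, cut at about 4.2% in these data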;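 note: 0% = DAX1-transfected cells with DMSO and 100% = empty-vector control cells with DMSO; inhibition shows as a rise in luminescence from relieved DAX1 repression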
# ssDAF-12 act – S. stercoralis DAF-12 activation, primary screen | activation, % at 6.8 µM | AID 652126 | actives 1% (n = 370,000) | HEK293 ssDAF-12/GRIP1 lit1-tk-luc reporter, luminescence; % of 3 µM dafachronic acid response;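 active = activation above the mean over all tested compounds plus 3 SD, cut at about 0.9% in these data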;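 note: 0% = DMSO-only wells and 100% = 3 µM delta7-dafachronic acid wells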
# hcDAF12 agonist – H. contortus DAF-12 activation, primary screen | HEK293 hcDAF-12 lit1-tk-luc reporter, luminescence; 0% DMSO, 100% Δ7-dafachronic acid | activation, % at 6.8 µM | actives 1.4% (n = 370,000) | AID 652067;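 active = activation above the mean of all tested compounds plus 3 SD, cut at about 5.5% in these data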;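 note: 100% = response to 3 µM Δ7-dafachronic acid high control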
# hgDAF-12 ag – agonists of H. glycines DAF-12 nuclear receptor; activation, % at 6.8 µM; HEK293 GAL4-hgDAF12 UAS-luciferase reporter, agonist luminescence; normalized to butyrate control; actives 1.8% (n = 370,000);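 active = activation above a cutoff set at the mean of all screened compounds plus 3 SD, cut at about 10% in these data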;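 note: 0% = DMSO wells and 100% = sodium butyrate wells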
# DAX1 inh-2 – blocks DAX1 repression of SF-1 activated StAR promoter; HEK293T StAR-luciferase reporter, SF-1/DAX-1 repression relief; inhibition, % at 6.8 µM; actives 1.1% (n = 370,000); AID 652010;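 active = inhibition above the mean over all tested compounds plus 3 SD, cut at about 3.6% in these data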;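 note: 0% = DAX-1 cells with DMSO and 100% = cells lacking DAX-1 with DMSO; higher inhibition means more luminescence from relief of DAX-1 repression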
# hgDAF12 conf – confirmation of H. glycines DAF-12 agonists; HEK293 GAL4-hgDAF12 luciferase reporter, agonist mode; percent of butyrate response; shares compounds with hgDAF-12 ag; actives 80% (n = 3,300); activation, % at 6.8 µM; AID 743050;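 active = mean activation over triplicate wells above the hit cutoff derived from the earlier primary screen, cut at about 11% in these data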;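 note: 0% = DMSO low control and 100% = 2 mM sodium butyrate high control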
# LXRb DAF12 ctr – LXR-beta agonism as DAF-12 counter-screen | HEK293 Gal4-LXR luciferase reporter, 24 h | 3,300 tested, under 10 active | activation, % at 6.8 µM | shares compounds with hgDAF-12 ag;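 active = mean activation of the triplicate above a set limit carried over from the primary screen, none filed active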
# Target sequence (P55055 whole entry, looked up, the tested form may be a part): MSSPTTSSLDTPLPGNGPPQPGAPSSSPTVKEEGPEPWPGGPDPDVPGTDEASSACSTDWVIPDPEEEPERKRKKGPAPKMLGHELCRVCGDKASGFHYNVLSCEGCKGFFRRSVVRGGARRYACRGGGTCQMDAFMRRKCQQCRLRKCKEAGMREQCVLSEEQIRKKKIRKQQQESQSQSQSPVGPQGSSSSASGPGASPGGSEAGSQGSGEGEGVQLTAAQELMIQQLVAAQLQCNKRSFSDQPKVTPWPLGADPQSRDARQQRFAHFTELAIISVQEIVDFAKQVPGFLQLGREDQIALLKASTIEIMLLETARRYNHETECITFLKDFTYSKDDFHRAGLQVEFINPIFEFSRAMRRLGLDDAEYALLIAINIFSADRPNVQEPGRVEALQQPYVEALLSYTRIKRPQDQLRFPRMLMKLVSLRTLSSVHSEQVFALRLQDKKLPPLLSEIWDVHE
# The depositor's hits bear a star; x = no result shown.
SMILES,SMARCA2 act,DAX1 inh-1,ssDAF-12 act,hcDAF12 agonist,hgDAF-12 ag,DAX1 inh-2,hgDAF12 conf,LXRb DAF12 ctr
NC(=S)NNc1cccc(Cl)c1,-1,0,0,0,0,-1,x,x
CCN1CCCC1CNC(=O)c1[nH]c2ccc(OC)cc2c1C (stereo not given),-4,3,-1,-1,2,0,x,x
CCOc1ccc(NC(=O)c2ccco2)cc1,6,0,0,2,15*,4,13*,1
C/C(=N/NC(=O)c1cccs1)c1ccco1,5,2,0,3,18*,3,9,0
Cc1cc(C(=O)NCCc2ccccc2)ccc1[N+](=O)[O-],6,3,0,6,13*,3,12*,0
CC(C)C(=O)Nc1nc2cc3c(cc2s1)OCCO3,-2,-3,-1,4,13*,1,7,1
COc1ccc(OC)c(C=C2CCc3ccccc3C2=O)c1,-3,x,0,2,14*,-1,3,0
CN1CCC(=NNC(=O)C(=O)Nc2ccccc2F)CC1,1,3,-2,-1,24*,0,2,0
COC(=O)c1cnc(SCC(=O)c2ccccc2)n1C,3,4,0,6.1*,15*,2,14*,1
CC1Cc2ccccc2N1C(=O)C1CCN(S(=O)(=O)Cc2ccccc2)CC1 (stereo not given),-1,0,-1,-4,-4,-1,x,x
c1ccc(OCCSc2nnnn2-c2ccccc2)cc1,6,2,0,4,16*,3,19*,1
CCOc1ccc2nc(NC(=O)c3ccco3)sc2c1,1,-4,0,5,16*,2,17*,1
Cc1cnc(C(=O)Nc2ccc3c(c2)CCC3)cn1,3,1,0,4,14*,4.1*,17*,1
c1c2c(cc3sc(N4CCOCC4)nc13)OCO2,2,2,0,6.0*,16*,3,13*,1
CCOc1ccc(CC(=O)C2C(=O)CCCC2=O)cc1OCC,x,0,x,x,x,x,x,x
C/C(=N\NC(=O)c1ccccc1)c1cccc(Br)c1,2,2,0,3,14*,1,7,0
CCn1cc(C(=O)NCCCOC)c(=O)c2cc(S(=O)(=O)N(C)C3CCCCC3)ccc21,-3,2,-1,-2,-2,-1,x,x
Nc1nn(-c2ccccc2)c(N)c1N=Nc1cccc(F)c1,0,x,0,6.0*,19*,0,24*,1
COc1ccccc1/C=N/Nc1nccnc1Cl,3,1,0,5.8*,14*,3,10*,0
CC12CCC(C(=O)Nc3nc4ccccc4s3)(OC1=O)C2(C)C (stereo not given),0,0,0,3,13*,1,5,0
COC(=O)Nc1ccc(S(=O)(=O)N2CCCC(C(=O)O)C2)cc1 (stereo not given),-6,-1,-2,0,1,0,x,x
CCOC(=O)N1CCC(NC(=O)c2cc3ccccn3n2)CC1,2,0,-2,-1,16*,1,-1,0
C[C@H](CO)N1C[C@H](C)[C@@H](CN(C)Cc2ccccc2)Oc2ccc(NC(=O)CCCCCC(=O)Nc3ccccc3N)cc2C1=O,-1,3,-1,3,16*,2,9,0
Cc1ccc(C(=O)NCC(=O)OCC(=O)NCCc2ccccc2)s1,-2,1,-1,0,-1,1,x,x
Cc1ccc(NC(=S)c2nc3ccccc3[nH]2)cc1,6,2,1.0*,6.5*,14*,3,17*,1
SMILES,SMARCA2 act,DAX1 inh-1,ssDAF-12 act,hcDAF12 agonist,hgDAF-12 ag,DAX1 inh-2,hgDAF12 conf,LXRb DAF12 ctr
Cc1nc(Nc2ccccc2)sc1C(=O)c1ccccc1,-1,x,-2,0,6,0,x,x
COc1ccc(N(CN2C(=O)c3ccccc3C2=O)C(=O)C(C)C)cc1,4,0,-1,1,2,1,x,x
CC(C)(C)NC(=O)CSc1nnc(-c2ccncc2)n1Cc1ccccc1,2,2,-1,0,14*,0,1,0
Cc1ccc(OCC(=O)O/N=C(\N)c2ccccn2)cc1,3,3,0,4,15*,3.8*,14*,0
O=C(Nc1ccc(F)cc1)c1ccc2snnc2c1,2,-1,0,3,3,0,x,x
COc1ccc(NC(=O)c2ccccc2NC(=O)c2ccccc2)cc1,2,-2,-1,1,4,-1,x,x
O=C(CSc1nc2c([nH]c3ccccc32)c(=O)n1-c1cccc(Cl)c1)N1CCOCC1,-2,0,-1,3,-1,-1,x,x
O=C(Nc1ccc(O)cc1)c1c(O)c2c([nH]c1=O)CCCC2,3,1,1,5,14*,3.7*,13*,1
COc1ccc(C(=O)CSc2cc(C)[nH]c(=O)n2)cc1,8,1,1,5,14*,3.7*,11*,0
Cc1ccc(-n2c(C)nn(CCOc3ccccc3)c2=O)cc1,5,1,-1,2,13*,3,9,0
Cc1cccc(-c2nnn3c2nc(NCCc2ccc(S(N)(=O)=O)cc2)c2ccccc23)c1,7,-2,0,3,0,0,x,x
CC1CCc2nc3sc4c(c3c(N)c2C1)CCCC4 (stereo not given),5,-1,0,-1,14*,3,11*,0
Cc1cc(C)cc(C(=O)OCC(=O)NCc2ccco2)c1,-1,3,-2,-1,1,1,x,x
Cc1nc2sc3c(c2c2nnc(SCC(=O)NCc4ccco4)n12)CCCC3,3,1,-1,-2,-1,0,x,x
CCOC(=O)c1sc(NC(=O)c2cccs2)cc1C,-2,0,-1,0,15*,0,14*,1
COc1cc(SC)ccc1C(=O)Nc1cccc(C)n1,4,2,-1,2,16*,4.0*,12*,1
COc1cc2ccccc2cc1C(=O)NC(=S)Nc1ccc(C(=O)O)cc1,1,0,0,0,1,0,x,x
COc1ccc(CCOC(=O)c2ccc(NC(=O)CC#N)cc2)cc1,1,1,-1,-2,-2,0,x,x
C=C1C[C@H](O)[C@@H]2[C@H](OC(=O)[C@H]2C)[C@H]2[C@H](C)[C@@H](O)C[C@@H]12,-1,0,-1,0,1,0,x,x
